# ELG1 genotox = inducers of genotoxicity in HEK293T ELG1-luciferase cells. 1.3% of 330,000 active. Potency, µM (doses to about 46 µM), actives largely listed as activators. AID 504466. HEK293T ELG1-luciferase reporter, luminescence, 16 h; also: nearly all actives have a fitted effect of over 60% in size
#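 ELG1-luciferase HEK293T cells, 2,000/well; compound pinned in; 16 hr, 37 °C, 5% CO2; ONE-Glo, 30 min RT; luminescence on CCD imager.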
# FLuc counter = counter-screen for miR-21 project: firefly luciferase inhibitors or activators | P08659 | purified FLuc, Km substrates, luminescence inhibition | Potency, µM (titrated, usually from 57.5 µM), most hits filed as inhibitors | 6.9% of 360,000 active | AID 588342; also: nearly all actives have a fitted effect of over 55% in size
# Target sequence (P08659 whole entry, looked up): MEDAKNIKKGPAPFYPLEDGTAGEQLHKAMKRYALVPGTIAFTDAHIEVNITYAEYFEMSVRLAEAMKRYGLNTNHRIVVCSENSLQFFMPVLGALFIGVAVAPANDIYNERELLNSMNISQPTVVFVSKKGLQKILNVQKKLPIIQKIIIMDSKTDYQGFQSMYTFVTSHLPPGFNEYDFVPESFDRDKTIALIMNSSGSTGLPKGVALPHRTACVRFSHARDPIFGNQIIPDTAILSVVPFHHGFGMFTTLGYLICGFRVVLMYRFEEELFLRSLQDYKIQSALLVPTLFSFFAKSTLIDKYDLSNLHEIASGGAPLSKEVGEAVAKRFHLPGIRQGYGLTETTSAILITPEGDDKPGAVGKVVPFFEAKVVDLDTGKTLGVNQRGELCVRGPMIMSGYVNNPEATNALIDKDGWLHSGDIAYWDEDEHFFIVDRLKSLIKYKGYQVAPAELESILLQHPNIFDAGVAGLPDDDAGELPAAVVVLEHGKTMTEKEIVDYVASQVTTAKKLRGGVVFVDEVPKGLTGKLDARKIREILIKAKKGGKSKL
#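 Biochemical qHTS of compounds, final roughly 60 µM downward over six points, against 10 nM purified firefly luciferase using Km concentrations of substrates (10 uM D-luciferin, 10 uM ATP) in Tris acetate pH 7.5 buffer; luminescence output.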
# KinaseGlo FLuc = blocks Kinase-Glo luciferase, a counter-screen artifact; Q27757; Kinase-Glo luciferase, ATP luminescence, 8 min; Potency, µM (series often up to 38.3 µM), most hits filed as inhibitors; 0.28% of 200,000 active; also: nearly all actives have a fitted effect of over 60% in size
#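 Kinase-Glo luciferase light output from ATP and luciferin was measured with 10 uM ATP, within the enzyme's linear range. Buffer: 50 mM imidazole pH 7.2, 50 mM KCl, 7 mM MgCl2, 0.01% Tween 20, 0.05% BSA; luminescence read after 8 min at ambient temperature.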
# Rab9 promoter act = activates the Rab9 promoter | Huh7 Rab9 promoter-luciferase reporter, luminescence, 24 h | Potency, µM (series often up to 9.22 µM), actives largely listed as activators | 2.8% of 320,000 active | AID 485297; also: nearly all actives have a fitted effect of over 60% in size
#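 Rab9 promoter-driven luciferase in stably transfected Huh7 cells; 1500 cells/well rested 2 h, exposed to compound in DMSO for 24 h at 37 °C, 5% CO2. Luminescence read 10 min after adding luciferase reagent at ambient temperature.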
# NPC1 prom act = activates the NPC1 promoter; Huh7 NPC1 promoter luciferase reporter, 24 h; Potency, µM (top dose mostly 9.22 µM), most hits filed as activators; 2.4% of 320,000 active; also: nearly all actives have a fitted effect of over 60% in size
#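 Quantitative HTS used a cell-based reporter: Huh7 cells stably bearing the NPC1 promoter upstream of luciferase were treated with compounds for 24 h, and promoter activation was read as luminescence.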
# SMN2 splice up = increases expression of the SMN2 splice variant | AID 1458 | Potency, µM (highest dose often 46.1 µM), hits mostly activators | HEK293 SMN2-luciferase splicing reporter, luminescence, 30-36 h | 2.8% of 210,000 active; also: nearly all actives have a fitted effect of over 55% in size
#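 qHTS luciferase splicing reporter: luminescence rises when SMN2 exon 7 is included in transfected HEK293 cells. Compound exposure lasted 30-36 h at 37C, with 4.5 mM final sodium butyrate as control, followed by a ONE-Glo read.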
# Numbers stand for hits; - = inactive; ? = inconclusive; . = no result given; [ ] = another dose, or the depositor's remark. Only some compounds are listed: those with a hit (about 7.5% of all), similar ones and a draw of the others. Calls follow the shape of the dose curve; as a rule, active = well fitted curve in the direction sought with a large enough effect; inconclusive = small, poorly fitted or top-dose-only effect, or another doubt; inactive = no such curve, though single readings can be large; an effect the other way counts as inactive or inconclusive.
SMILES,ELG1 genotox,FLuc counter,KinaseGlo FLuc,Rab9 promoter act,NPC1 prom act,SMN2 splice up
Cc1ccc(-n2ncc(C(=O)NCc3ccccn3)c2C2CCN(C(=O)OC(C)(C)C)CC2)cc1C,.,-,.,.,.,.
CCOc1ccc(C(=O)Nc2cc(-c3ccccc3)no2)cc1,.,1.5µM,.,.,.,?
Cc1nc2ccccn2c1C(=O)NCc1ccc2c(c1)OCO2,-,-,-,-,-,-
Cc1ccc(-c2nn(-c3ccccc3)cc2C(=O)NCC2CCCO2)cc1 (configuration not stated),-,13µM,.,-,-,.
COc1ccc([C@@H]2CC(=O)c3c(O)cc(O)cc3O2)cc1O,?,15.1µM,-,?,?,-
Cc1ccc(S(=O)(=O)Nc2cccc(-c3cn4cccc(C)c4n3)c2)c(C)c1,.,?,.,.,.,-
Cc1ncoc1C(=O)Nc1ccc(Oc2ccccc2)cc1,-,15µM,-,?,?,-
N#C/C(=C\c1ccc(N2CCOCC2)o1)c1nc2ccccc2[nH]1,?,0.426µM,-,0.501µM,0.708µM,0.562µM
Nc1c(C(=O)Nc2ccccc2)nnn1Cc1ccc(F)cc1Cl,.,-,.,.,.,-
COC(=O)c1ccccc1NC(=O)C1CCCCC1C(=O)O (configuration not stated),-,-,-,-,-,-
Cc1cccc(NC(=O)c2ccc(CN3CC(=O)N4CCCCC4C3=O)cc2)c1C (configuration not stated),.,-,.,.,.,.
Cc1cc(CN2CCCC(C(=O)Nc3ccc(-c4nc5ccccc5[nH]4)cc3)C2)n[nH]1 (configuration not stated),-,15µM,.,?,?,.
O=C(Nc1ccccc1)C(=O)c1cn(CC(=O)N2CCCCC2)c2ccccc12,-,13µM,-,-,-,-
O=C(c1ccc2oc(CCCc3ccccc3)nc2c1)N1CCCC(CCCO)C1 (configuration not stated),-,-,.,-,-,.
C/C(=N\NC(=O)c1csc(C)c1C)c1ccco1,6.5µM,7.6µM,?,2.2µM,4µM,11µM
COc1ccc(/C=C(\C#N)C(=O)C(C)(C)n2cncn2)cc1,-,?,-,-,-,-
O=C(O)Cc1ccc(NC(=O)C(c2ccccc2)c2ccccc2)cc1,-,-,-,-,-,.
CC(C)C(=O)NC(c1ccco1)c1ccc2cccnc2c1O (configuration not stated),-,-,-,-,-,-
O=C1CCNc2ccc(-c3ccccc3)cc21,?,15µM,-,-,?,?
CC(C)OC(=O)c1cccc(C(=O)Oc2ccc(Br)cc2)n1,-,9.5µM,-,-,-,-
Cc1ccc(C(=O)Oc2ccc(/C=C3\C(=N)N4N=C(N5CCOCC5)SC4=NC3=O)cc2)cc1,23µM,?,.,?,?,.
COc1cccc(NC(=O)N2CCC(CN3CCOCC3)CC2)c1,.,-,.,.,.,.
Clc1ccc(-c2noc(COc3ccccc3)n2)cc1,-,13.5µM,-,-,-,-
COc1ccc(N2CCN(S(=O)(=O)CCNC(=O)COc3ccccc3F)CC2)cc1,.,-,.,.,.,.
O=C(O)c1ccc(N/N=C/c2ccc(OC(=O)c3ccccc3Cl)cc2)cc1,?,1.9µM,-,?,?,-
SMILES,ELG1 genotox,FLuc counter,KinaseGlo FLuc,Rab9 promoter act,NPC1 prom act,SMN2 splice up
CCOC(=O)N1CCN(C(=O)c2nc3ccccc3s2)CC1,?,19µM,-,-,-,?
O=C(O)c1ccc(F)c(S(=O)(=O)Nc2cccc(F)c2)c1,.,.,-,.,.,.
COc1cccc2cc(C(=O)NCc3ccccn3)c(=O)oc12,?,10.7µM,-,?,?,-
O=C(CC1N=C2c3ccccc3N=C(SCc3cccc(F)c3)N2C1=O)NCc1ccc2c(c1)OCO2 (configuration not stated),.,-,.,.,.,.
Cc1ccc(CNC(=O)CN(c2ccc(C(C)C)cc2)S(=O)(=O)c2c(C)n[nH]c2C)cc1,.,?,.,.,.,-
COc1cc(-c2nc(-c3ccc4c(c3)-c3ccccc3S4(=O)=O)c(-c3ccccc3)[nH]2)cc(OC)c1O,-,6.75µM,-,-,-,-
O=C(O)c1ccc(/C=N/O)cc1,-,-,.,-,-,.
CCN(CC)S(=O)(=O)c1ccc(/C=C/C(=O)OCC(=O)NCc2ccco2)cc1,-,.,.,.,.,.
COc1ccccc1NC(=O)Cn1c(=O)n(Cc2cccs2)c(=O)c2cccnc21,.,-,.,.,.,-
Cc1coc2c1c(C)cc1oc(=O)c(CC(=O)NCCCCCC(=O)O)c(C)c12,-,?,.,-,-,.
COc1cc(C2CC(=O)Nc3c2c(=O)[nH]c2ncnn32)ccc1O (configuration not stated),.,-,.,.,.,-
Cc1csc2nc(CNC(=O)c3ccco3)cn12,18µM,17µM,-,?,?,20µM
Cc1cc(N2CCOCC2)nc2ccc(NC(=O)CCC(=O)N3CCC(C)CC3)cc12,-,12µM,.,4.5µM,?,.
Nc1nn(-c2ccccc2)c(N)c1N=Nc1cccc(F)c1,6.5µM,4.3µM,.,?,?,.
O=C(O)c1cccc(N/N=C/c2ccc(F)c(F)c2)c1,?,0.338µM,-,0.282µM,0.282µM,1.12µM
O=C(CSc1nnc(NC(=O)c2cccc(Cl)c2)s1)NCC1CCCO1 (configuration not stated),?,6.75µM,.,-,-,.
COc1cccc(/C=N/NC(=O)CNC(=O)/C=C\c2ccccc2)c1O,-,11µM,.,-,-,.
COc1ccc(-n2c(C)cc(C(=O)COC(=O)c3cc(NC(=O)c4cccs4)c(OC)c(OC)c3)c2C)cc1,-,-,-,-,-,-
CCOC(=O)c1ccc(NC(=O)Nc2cccc(C)n2)cc1,?,-,-,-,-,-
CC(=O)c1cc2c(C)c(C(=O)c3ccccc3)oc2cc1O,?,0.54µM,-,1.6µM,4µM,-[1.84 µM]
CCn1ccc2cc(S(=O)(=O)N3CCC(C(=O)NCC(C)c4ccccc4)CC3)ccc21 (configuration not stated),.,-,.,.,.,.
S=C(N/N=C/c1ccc2ncccc2c1)Nc1cccnc1,-,6.7µM,-,-,-,-
O=C(CSc1nnc2ccc3ccccc3n12)c1ccc(F)cc1,.,6.7µM,.,?,-,.
CC(C)(C)C(=O)N1CCN(c2ccc(NC(=O)c3ccc([N+](=O)[O-])o3)cc2)CC1,-,-,.,-,-,.
COCc1cc(C)nc2sc3c(=O)n(-c4cc(C)ccc4C)nnc3c12,.,-,.,.,.,-
SMILES,ELG1 genotox,FLuc counter,KinaseGlo FLuc,Rab9 promoter act,NPC1 prom act,SMN2 splice up
COC(=O)c1ccc(-c2ccc(F)cc2)nc1C,?,3.4µM,-,3.5µM,3.5µM,?
COc1nc(N)nc2c1ncn2[C@@H]1C[C@H](O)[C@@H](CO)O1,.,.,-[7.66 µM],.,.,-[9.22 µM]
C[C@H](NC(=O)OC(C)(C)C)C(=O)N/N=C/c1cccc2nccnc12,-,-,.,-,-,.
CCCn1c(=O)sc2cc(NC(=O)COc3ccc(Cl)cc3)ccc21,.,-,.,.,.,-
COc1ccc(-n2nc3ccc(N)cc3n2)cc1Cl,?,1.5µM,.,-,-,.
COc1ccc(CCN(C)C(=O)CCc2nnc(-c3ccccc3)o2)cc1OC,?,19µM,-,3.2µM,4.5µM,.
Cc1ccc2c(c1)C(c1ccc(F)cc1)N(C(=O)c1ccc(S(=O)(=O)N3CCCCC3)cc1)CC(=O)N2 (configuration not stated),.,-,.,.,.,-
CCc1nn2c(=O)cc(COC(=O)c3ccccc3NC(=O)c3ccc(C(C)(C)C)cc3)nc2s1,.,5.36µM,.,.,.,.
O=C(NCCCCN1CCCC1)c1ccc(-n2c(=O)c(=O)[nH]c3ccccc32)cc1,.,.,-,.,.,.
